From PubChem BioAssay AID1159580 (chemical genetic matrix, 2015)
Among all 5,500 compounds or so, about 2,000 (36%) were called active. Inconclusive results (about 18%) are left out. Rule as the data show it: active = normalized growth mostly below about 0.91 (no sharp cut-off); inconclusive = no clear call, values can overlap the other calls; inactive = mostly above about 0.92. The list shows a part of the results.

Experiment: chemical genetic growth profiling, strain panel (AID 1159580);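 also: tested at 20 µM; growth read once vehicle control cultures reached saturation at 30 °C; 1 = growth at the plate median or of vehicle wells; lower values mean less growth of the strain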
Conditions: S. cerevisiae deletion strains, growth OD

Measured: normalized growth

CCCc1cc(OC)c2c(c1)OCO2
inactive: locus YAL021C, strain ccr4, hits give low values 1.04 | locus YAL026C, strain drs2, hits give low values 0.988 | locus YAL030W, strain snc1, hits give low values 0.999 | locus YBL061C, strain skt5, hits give low values 0.993 | locus YBR009C, strain hhf1, hits give low values 0.988 | locus YBR023C, strain chs3, hits give low values 0.991 | locus YBR171W, strain sec66, hits give low values 0.973 | locus YBR231C, strain swc5, hits give low values 1.01 | locus YBR279W, strain paf1, hits give low values 1 | locus YCL011C, strain gbp2, hits give low values 0.999 | locus YCL016C, strain dcc1, hits give low values 0.98 | locus YCL069W, strain vba3, hits give low values 0.996 | locus YCR088W, strain abp1, hits give low values 0.985 | locus YDL005C, strain med2, hits give low values 0.975 | locus YDL040C, strain nat1, hits give low values 0.978 | locus YDR001C, strain nth1, hits give low values 0.987 | locus YDR069C, strain doa4, hits give low values 0.994 | locus YDR137W, strain rgp1, hits give low values 0.94 | locus YDR159W, strain sac3, hits give low values 0.943 | locus YDR195W, strain ref2 0.974 | locus YDR297W, strain sur2, hits give low values 0.995 | locus YDR334W, strain swr1, hits give low values 1.01 | locus YDR335W, strain msn5, hits give low values 0.988 | locus YDR392W, strain spt3, hits give low values 0.952 | locus YEL003W, strain gim4, hits give low values 0.994 | locus YEL037C, strain rad23, hits give low values 0.998 | locus YEL061C, strain CIN8 (second series), hits give low values 0.979 | locus YER015W, strain faa2, hits give low values 0.989 | locus YER016W, strain bim1, hits give low values 0.977 | locus YER111C, strain swi4, hits give low values 0.976 | locus YER155C, strain BEM2 (second series), hits give low values 0.928 | locus YFR010W, strain ubp6, hits give low values 0.999 | locus YGL167C, strain pmr1, hits give low values 0.983 | locus YGL173C, strain kem1, hits give low values 0.987 | locus YGL227W, strain vid30, hits give low values 0.974 | locus YGL240W, strain doc1, hits give low values 1 | locus YGL253W, strain hxk2, hits give low values 0.995 | locus YHR013C, strain ard1, hits give low values 1.11 | locus YHR027C, strain rpn1, hits give low values 0.982 | locus YHR030C, strain SLT2, hits give low values 0.944 | locus YHR079C, strain IRE1, hits give low values 0.946 | locus YHR142W, strain chs7, hits give low values 0.974 | locus YJL092W, strain hpr5, hits give low values 0.985 | locus YJL095W, strain BCK1 (second series), hits give low values 1 | locus YJL095W, strain BCK1, hits give low values 1.02 | locus YJL115W, strain asf1, hits give low values 0.98 | locus YJL129C, strain trk1, hits give low values 0.992 | locus YJL154C, strain vps35, hits give low values 0.994 | locus YJL164C, strain tpk1, hits give low values 1 | locus YJL166W, strain qcr8, hits give low values 0.985 | locus YJL187C, strain SWE1, hits give low values 1 | locus YJR066W, strain TOR1, hits give low values 0.937 | locus YKL160W, strain elf1, hits give low values 0.983 | locus YKR026C, strain gcn3, hits give low values 0.971 | locus YKR091W, strain srl3, hits give low values 0.984 | locus YLL001W, strain dnm1, hits give low values 0.999 | locus YLL026W, hits give low values 0.992 | locus YLL041C, strain sdh2, hits give low values 0.997 | locus YLR027C, strain aat2, hits give low values 0.984 | locus YLR113W, strain HOG1, hits give low values 1.04 | locus YLR221C, strain rsa3, hits give low values 0.989 | locus YLR258W, strain gsy2, hits give low values 0.998 | locus YLR262C, strain YPT6 (second series), hits give low values 0.927 | locus YLR320W, strain mms22, hits give low values 1 | locus YLR342W, strain FKS1, hits give low values 0.977 | locus YLR357W, strain rsc2, hits give low values 0.974 | locus YLR370C, strain arc18, hits give low values 0.984 | locus YLR384C, strain iki3, hits give low values 0.995 | locus YML120C, strain ndi1, hits give low values 0.987 | locus YMR058W, strain fet3, hits give low values 1.02 | locus YMR125W, strain sto1, hits give low values 0.971 | locus YMR129W, hits give low values 0.975 | locus YMR205C, strain PFK2, hits give low values 0.98 | locus YMR231W, strain pep5, hits give low values 1 | locus YNL071W, strain lat1, hits give low values 0.998 | locus YNL183C, strain NPR1, hits give low values 1.01 | locus YNL209W, strain ssb2, hits give low values 0.967 | locus YNL248C, strain rpa49, hits give low values 0.989 | locus YNL322C, strain KRE1 (second series), hits give low values 0.976 | locus YNR049C, strain mso1, hits give low values 0.992 | locus YOR001W, strain rrp6, hits give low values 0.999 | locus YOR070C, strain gyp1, hits give low values 0.997 | locus YOR080W, strain dia2, hits give low values 0.966 | locus YOR083W, strain WHI5, hits give low values 0.938 | locus YOR106W, strain vam3, hits give low values 0.976 | locus YOR231W, strain MKK1, hits give low values 0.957 | locus YOR265W, strain rbl2, hits give low values 0.981 | locus YOR270C, strain vph1, hits give low values 1 | locus YOR290C, strain snf2, hits give low values 0.995 | locus YPL051W, strain arl3, hits give low values 0.991 | locus YPL078C, strain atp4, hits give low values 0.981 | locus YPL106C, strain sse1, hits give low values 0.976 | locus YPL240C, strain hsp82, hits give low values 0.974 | locus YPL256C, strain CLN2, hits give low values 0.953
